Results reported in the supplement of paper PMC7156485.
± gives the standard deviation of the averaged measurements.

These compounds were tested on HCC1569 (assay: cell number relative to DMSO (% of DMSO); higher = more cells (less growth inhibition / toxicity)). Details: concentration: 10 µM; 24 h.
Summary of the method: (§1)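 Using 384-well plates with 800 cells per well in RPMI plus 10% FBS, HCC1569 and TDF cells were exposed to compounds at 10 µM, in triplicate, for 24 h at 37 °C. Imaging of six fields per well at ×10 followed H1.0 and DAPI staining. The reported quantity, H1.0 nuclear intensity or cell number, is a median of replicates given as percent of the plate control, and HCC1569 values were smoothed for positional effects.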
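Also: TDF denotes transformed human dermal fibroblasts of mesenchymal origin.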

Structure (SMILES) | cell number
CC12CCC(O)CC1CCC1C2CCC2(C)C(C(=O)CO)CCC12 (stereo not drawn) [3-alpha,21-Dihydroxy-5-alpha-pregnan-20-one] | 102
Clc1cnc(Oc2ccc(Oc3ncc(Cl)cc3Cl)cc2)c(Cl)c1 | 100
O=P([O-])(O)C(Cl)(Cl)P(=O)([O-])O.[Na+].[Na+] [Clodronic acid] | 101
CN(C)CCc1ccc(O)cc1.CN(C)CCc1ccc(O)cc1.O=S(=O)(O)O [Hordenine sulfate] | 99.3
CCC1(O)C(=O)OCc2c1cc1n(c2=O)Cc2cc3ccccc3nc2-1 [(S)-(+)-Camptothecin] | 54.2
N#CC(C#N)=Cc1cc(O)c(O)c(O)c1 [Tyrphostin 25] | 91.1
Cl.Oc1ccc2c3c1OC1c4[nH]c5ccccc5c4CC4(O)C(C2)N(CC2CC2)CCC314 (stereo unspecified) [Naltrindole hydrochloride] | 101

These compounds were tested on TDF in the same assay as above. Details: concentration: 10 µM; 24 h.
Summary of the method: as §1

Structure (SMILES) | cell number
CC1(C(=O)O)CCCC2(C)c3cc(O)ccc3CCC12 (stereo unspecified) [Podocarpic acid] | 102
CC(=O)C1=C(O)C2C3c4c[nH]c5cccc(c45)CC3C(C)(C)N2C1=O (stereo unspecified) [Cyclopiazonic acid] | 90.8
O=c1[nH]c2ccccc2n1C1CCN(CCCC(c2ccc(F)cc2)c2ccc(F)cc2)CC1 [Pimozide] | 90.7 ± 1.7
CCCC[N+]1(C)C2CC(OC(=O)C(CO)c3ccccc3)CC1C1OC12.[Br-] (single isomer, unassigned; (-)) [(-)-Scopolamine,n-Butyl-, bromide] | 106
CC(=O)NCCc1c[nH]c2ccccc12 [N-Acetyltryptamine] | 97.5
C[N+]1(C)C2CCC1CC(OC(=O)C(CO)c1ccccc1)C2.O=[N+]([O-])[O-] (stereo unspecified) [Atropine methyl nitrate] | 113
Cl.c1ccc2c(c1)OCC(C1=NCCN1)O2 (stereo unspecified) [Idazoxan hydrochloride] | 98.8
C#C[C@]1(O)CC[C@H]2[C@@H]3CC[C@H]4Cc5nc6nc7ccccc7n6cc5C[C@]4(C)[C@H]3CC[C@@]21C | 88.1
COc1ccc(C(=O)c2c(C)n(CCN3CCOCC3)c3ccccc23)cc1 [Pravadoline] | 96.5
CS(=O)(=O)O.S=C=Nc1cccc(C2(N3CCCCC3)CCCCC2)c1 [Metaphit methanesulfonate] | 107
O=c1[nH]c2ccccc2n1C1CCN(Cc2ccc(-c3nc4cc5[nH]cnc5cc4nc3-c3ccccc3)cc2)CC1 [Akt Inhibitor VIII, Isozyme-Selective, Akti-1/2] | 81.2
CCCCCC(C=CC=CCC=CCC=CCCCC(=O)O)OO (stereo unspecified) | 100
C[C@]12CC[C@@H](O)C[C@@H]1CC[C@@H]1[C@@H]2CC[C@]2(C)[C@@H](O)CC[C@@H]12 [5alpha-Androstane-3alpha,17beta-diol] | 104
CCN(C)C(=O)Oc1cccc(C(C)N(C)C)c1 (stereo unspecified) [Rivastigmine] | 114
CCCN1CCCC(c2cccc(O)c2)C1.Cl (stereo not drawn) [S(-)-3PPP hydrochloride] | 110
CC(=O)[C@H]1CC[C@H]2[C@@H]3CC[C@H]4C[C@](C)(O)CC[C@]4(C)[C@H]3CC[C@]12C [(3alpha,5alpha)-3-hydroxy-3-methylpregnan-20-one] | 93
O=P1(N(CCCl)CCCl)NCCCO1 (stereo unspecified) [Cyclophosphamide] | 95.5
CC(=O)OC1C(=O)C2(C)C(O)CC3OCC3(OC(C)=O)C2C(OC(=O)c2ccccc2)C2(O)CC(O)C(C)=C1C2(C)C (stereo unspecified) [Baccatin III] | 112
CN(c1nc2ccccc2s1)C1CCN(CC(O)COc2ccc(F)c(F)c2)CC1.Cl.Cl (stereo unspecified) | 88.9
CC(N)C(O)c1ccc(O)c(O)c1 (single isomer, unassigned; (-)) [(-)-alpha-Methylnorepinephrine] | 98.5

Structure (SMILES) | cell number
CCCCCCC(=O)CCCCCCC=CCC(O)C(O)C(N)(CO)C(=O)O (stereo unspecified) [Myriocin] | 92.4
C[N+]1([O-])C2CCC1CC(OC(=O)C(CO)c1ccccc1)C2.Cl (stereo unspecified) | 107
CNC(=O)OCC[N+](C)(C)C.[Cl-] [Methylcarbamylcholine chloride] | 92.5
Cc1sc2ccccc2c1CC1=NCCN1.O=C(O)C(=O)O [Benazoline oxalate] | 106
CCCCCC1OC1CC=CCCCCCCCC(=O)O (stereo unspecified) [Leukotoxin B (12,13-EODE)] | 106
NC(CCCCCP(=O)(O)O)C(=O)O (stereo not drawn) [D(-)-2-Amino-7-phosphonoheptanoic acid] | 95.2
CC12CCC3C(CCC4=CC(=O)CCC43C)C1CCC2=O (stereo unspecified) [4-Androstene-3,17-dione] | 113
C[N+](C)(C)CCCCCCCCCC[N+](C)(C)C [Decamethonium] | 118
CC1OC1P(=O)([O-])[O-].[Na+].[Na+] (stereo unspecified) [Phosphomycin disodium] | 91.3
Br.CCCN(CCC)C1CCc2ccc(O)cc2C1 (stereo not drawn) [R-(+)-7-Hydroxy-DPAT hydrobromide] | 110
CS(=O)(=O)O.Cc1c(C(=O)c2cccc3ccccc23)c2cccc3c2n1C(CN1CCOCC1)CO3 (stereo not drawn) [( R)-(+)-WIN 55,212-2 mesylate] | 53.4
CN(C)C(=O)Oc1ccc[n+](C)c1.[Br-] [Pyridostigmine bromide] | 107
CC12CCC(O)CC1CCC1C2CCC2(C)C(C(=O)CO)CCC12 (stereo not drawn) [3-alpha,21-Dihydroxy-5-alpha-pregnan-20-one] | 89
Clc1cnc(Oc2ccc(Oc3ncc(Cl)cc3Cl)cc2)c(Cl)c1 | 109
O=P([O-])(O)C(Cl)(Cl)P(=O)([O-])O.[Na+].[Na+] [Clodronic acid] | 101
CN(C)CCc1ccc(O)cc1.CN(C)CCc1ccc(O)cc1.O=S(=O)(O)O [Hordenine sulfate] | 99.9
CCC1(O)C(=O)OCc2c1cc1n(c2=O)Cc2cc3ccccc3nc2-1 [(S)-(+)-Camptothecin] | 26.9
N#CC(C#N)=Cc1cc(O)c(O)c(O)c1 [Tyrphostin 25] | 89.8
Cl.Oc1ccc2c3c1OC1c4[nH]c5ccccc5c4CC4(O)C(C2)N(CC2CC2)CCC314 (stereo unspecified) [Naltrindole hydrochloride] | 99.3
